Rows were chosen to be rich in hits. Some 3.2% of all compounds tested hit in one or more screens of this group.
Tau fibril ThT: qHTS for Inhibitors of Tau Fibril Formation, Thioflavin T Binding | AID 1460, 2008 | Potency, µM (top dose mostly 57.4 µM), for inactives: at the top dose activity, negative = inhibition, usual class: inhibitors | hit rate 2.1% among 270,000 | Microtubule-associated protein tau (Homo sapiens), P10636 | recombinant tau K18 P301L, heparin-induced fibrillization, ThT fluorescence; further: potency means the concentration at half of the fitted maximal effect; on the % scale 0 is the no-effect control and ±100 the full control effect; nearly all actives have a fitted effect of over 55% in size
Target sequence (P10636 561-689 P618L limits assumed): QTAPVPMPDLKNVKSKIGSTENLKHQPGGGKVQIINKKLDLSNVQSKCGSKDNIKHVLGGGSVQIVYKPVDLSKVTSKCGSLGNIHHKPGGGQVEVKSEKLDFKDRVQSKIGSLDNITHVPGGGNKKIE
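Recombinant human tau K18 fragment […] carrying P301L, 15 uM unlabeled plus 0.24 uM Alexa 594-labeled, was fibrillized with 20 uM heparin in 100 mM sodium acetate pH 7 for 6 hr at 37 C; 30 uM ThT fluorescence read after 1 hr.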
Tau fluor counter: Counterscreen qHTS for Inhibitors of Tau Fibril Formation, Fluorescence Polarization | tau K18 P301L Alexa594 fluorescence, heparin fibrillization | Potency, µM (top dose mostly 57.7 µM), without a hit: at the top dose activity change, negative = decrease | hit rate 0.93% among 280,000 | AID 1463, 2008; further: potency means the concentration at half of the fitted maximal effect; on the % scale 0 is the no-effect control and ±100 the full control effect; nearly all actives have a fitted effect of over 55% in size
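Human tau K18 P301L (15 uM unlabeled, 0.24 uM Alexa 594-labeled) in 100 mM sodium acetate pH 7 with 20 uM heparin, 6 hr at 37 C. ThT 30 uM added, 1 hr ambient; Alexa 594 FP and total fluorescence read at 555/632 nm.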
Lamin A splicing: qHTS Assay for Modulators of Lamin A Splicing. HeLa LMNA splicing GFP/RFP minigene ratio, 48 h. Potency, µM (highest dose often 46.1 µM), for the others: at the highest dose ratio change, negative = inhibition, actives largely listed as inhibitors. hit rate 0.01% among 200,000. AID 1487, 2009; active means well fitted inhibition curve with a large enough effect in the signal ratio, with a control signal flat, not every such curve was filed as active; inconclusive means small, poorly fitted or top-dose-only effect, or effect the other way, or a change in a side signal; the % refers to the signal ratio; further: potency means the concentration at half of the fitted maximal effect; on the % scale 0 is the no-effect control and ±100 the full control effect
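S3 HeLa stable clones carrying a lamin A-EGFP splicing minigene plus DsRed2 were seeded at 600 cells/well in Opti-MEM with 2% FBS, pin-dosed and incubated 48 h at 37°C. Acumen cytometry (488 nm) gave the GFP/RFP total-intensity ratio.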
CBFb RUNX1 block: qHTS Assay for Compounds Blocking the Interaction Between CBF-beta and RUNX1 for the Treatment of Acute Myeloid Leukemia. 230,000 tested, under 10 active. Potency, µM (highest dose often 59.8 µM), for inactives: at the top dose activity, negative = inhibition, actives largely listed as inhibitors. Runt-related transcription factor 1 (Homo sapiens) + Core-binding factor subunit beta …. AlphaScreen CBFb-His/RUNX1-biotin binding, biochemical; further: % of control where 0% means no effect
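CBFb-His/RUNX1-biotin, 30 nM each, preincubated 20 min RT; compound 15 min RT; Ni + streptavidin beads 50 ng each, 90 min RT; AlphaScreen read.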
Tau FP inhib: qHTS for Inhibitors of Tau Fibril Formation, Fluorescence Polarization | Microtubule-associated protein tau (Homo sapiens), P10636 | K18 P301L tau heparin fibrillization, Alexa594 FP, 6 h | Potency, µM (titrated, usually from 57.7 µM), without a hit: at the highest dose activity, negative = inhibition, actives largely listed as inhibitors | hit rate 0.39% among 280,000 | AID 1468, 2008; further: potency means the concentration at half of the fitted maximal effect; on the % scale 0 is the no-effect control and ±100 the full control effect; nearly all actives have a fitted effect of over 55% in size
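Steps: dispense K18 P301L tau (15 uM plus 0.24 uM Alexa 594 tracer, final) in pH 7 sodium acetate; add compound; add heparin (20 uM final); incubate 6 hr, 37 C; add ThT (30 uM final); after 1 hr ambient, read FP.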
JMJD2E inh: qHTS Assay for Inhibitors of Human Jumonji Domain Containing 2E (JMJD2E); AID 2147, 2009; hit rate 1.6% among 230,000; JMJD2E catalytic domain, FDH-coupled NADH fluorescence (FDH is formaldehyde dehydrogenase); Potency, µM (titrated, usually from 57.1 µM), for the others: at the top dose activity change, negative = inhibition, most hits filed as inhibitors; Lysine-specific demethylase 4E (Homo sapiens), B2RXH2; active means well fitted inhibition curve with a large enough effect, not every such curve was filed as active; inconclusive means small, poorly fitted or top-dose-only effect, or another doubt; inactive means no such curve, though single readings can be large or run the other way;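 further: potency means the concentration at half of the fitted maximal effect; 0% = wells with enzyme and -100% = buffer wells without enzyme; nearly all actives have a fitted effect of over 50% in size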
Target sequence (B2RXH2 1-337 limits assumed): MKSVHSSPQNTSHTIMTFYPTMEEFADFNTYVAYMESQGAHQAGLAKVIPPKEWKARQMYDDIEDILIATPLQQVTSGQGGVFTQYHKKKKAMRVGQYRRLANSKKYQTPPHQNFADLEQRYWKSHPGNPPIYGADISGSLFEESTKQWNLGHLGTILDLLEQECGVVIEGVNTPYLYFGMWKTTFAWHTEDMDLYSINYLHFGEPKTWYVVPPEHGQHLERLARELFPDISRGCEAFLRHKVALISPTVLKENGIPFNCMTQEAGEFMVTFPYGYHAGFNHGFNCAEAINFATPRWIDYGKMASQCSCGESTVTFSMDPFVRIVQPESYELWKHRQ
Active calls of the source: *; ? = inconclusive; . = not tested or not shown; ! = not confirmed by another sample; [ ] = remark or other dose. Unless noted, the call rests on the fitted dose curve; in most records, active means well fitted curve in the direction sought with a large enough effect; inconclusive means small, poorly fitted or top-dose-only effect, or another doubt; inactive means no such curve, though single readings can be large; an effect the other way counts as inactive or inconclusive.

SMILES	Tau fibril ThT	Tau fluor counter	Lamin A splicing	CBFb RUNX1 block	Tau FP inhib	JMJD2E inh
O=C(Nc1ccc(S(=O)(=O)NCc2ccccc2)cc1)Nc1ccc2c(c1)OCO2	?	4µM*[quencher]	0%	3%	?	1%
CC(Oc1ccc(Cl)cc1Cl)c1nc(-c2ccc(NC(=O)c3ccncc3)cc2)no1 (centres undefined)	-3%	-1%	?	-2%	3%	-7%
C[C@@H]1OC(O[C@H]2[C@H](Oc3cc(O)c4c(=O)c(O)c(-c5ccc(O)cc5)oc4c3)O[C@H](CO)[C@@H](O)[C@@H]2O)[C@H](O)[C@H](O)[C@H]1O (some centres undefined)	.	.	.	20%	.	.
O=C(Nc1cc(Sc2nc3ccccc3s2)cc([N+](=O)[O-])c1)c1ccccc1F	-15%	13µM*[quencher]	11%	-24%	?	-2%
Cc1c(C(=O)N2CCCCC2)oc2ccc(S(=O)(=O)N3CC(C)CC(C)C3)cc12 (centres undefined)	?	?	?	4%	20µM*	-5%
Nc1ccc(OC(=O)Nc2ccc(O)cc2)cc1	.	?	.	-17%	?	18µM*
Cc1ccc(C(=O)/C=C/Nc2cccc([N+](=O)[O-])c2)o1	14µM*	?	-9%	2%	1%	-7%
Cc1oc(=O)c(NC(=O)c2ccccc2)cc1C(=O)c1ccccc1	25µM*	-14%	?	-7%	?	-7%
Nc1nc(Nc2ccccc2)nc2c1ncn2[C@@H]1O[C@H](CO)[C@H](O)[C@H]1O	-12%	-19%	?	-2%	-9%	-1%
Cc1nc2c(C(=O)NCCc3ccccc3)c[nH]n2c(=O)c1Cc1ccccc1F	?	-15%	.	.	3%	.
O=[N+]([O-])c1cc(F)c2cccnc2c1O	7.9µM*	-21%	?	-27%	?	87%
O=[N+]([O-])c1ccccc1-c1ccc(C(=S)N2CCN(c3ccccc3)CC2)o1	11µM*	?	.	.	-7%	-22%
COc1cccc(OCCNc2cc(N3CCCCC3)ccc2[N+](=O)[O-])c1	?	?	21%	?	-3%	4%
O=C(Nc1ccc(-c2csc(Nc3ccc(Cl)cc3)n2)cc1)c1cc([N+](=O)[O-])cc(C(F)(F)F)c1	?	7.1µM*[quencher]	.	7%	?	5%
O=S(=O)(Nc1cccc2cccnc12)c1ccccc1O	.	.	.	-7%	.	.
Cc1cc(NC(=O)CN2CCC(O)CC2)nc2c1c(=O)oc1ccccc12	-9%	-14%	.	.	-10%	.
Cc1ccc(C)c2[nH]c(=O)c(C(c3nnnn3Cc3ccco3)N3CCc4ccccc4C3)cc12 (centres undefined)	32µM*	-18%	-2%	-14%	?	?
Cc1cc(N2CCOCC2)nc2ccc(NC(=S)N3CCCCC3C)cc12 (centres undefined)	11µM*	16µM*[quencher]	-17%[9.22 µM]	-7%	1%	?
O=C(NC1(C(F)(F)F)NC(=O)N(CCc2ccccc2)C1=O)c1ccccc1F (centres undefined)	-9%	-17%	.	.	-8%	.
Cc1cccc(C2C3=C(Nc4[nH]n(-c5ccccc5)c(=O)c42)c2ccccc2C3=O)c1 (centres undefined)	16µM*	?	?	?	-3%	3%
COC(c1ccccc1Br)C(C)/C=C/CCO (centres undefined)	4%[11.5 µM]	10%[11.6 µM]	.	?	3%[11.6 µM]	.
CN(C)c1ccc(/C=N/NC(=O)C(=O)/C=C2\NC3(CCCC3)Cc3ccccc32)cc1	2.2µM*	-10%	?	3%	7%	2%
O=C(NCC(c1ccccc1)c1ccccc1)c1nn(-c2ccccc2Cl)nc1CO	-7%	-17%	.	.	6%	.
COC(=O)N1C2CC3(C)C=C(C)OC1(C)C3c1ccccc12 (centres undefined)	-8%[11.5 µM]	-11%[11.6 µM]	2%[9.22 µM]	17%[13.1 µM]	-4%[11.6 µM]	8%[11.4 µM]
Oc1c(C(Nc2ccccn2)c2ccccn2)ccc2cccnc12 (centres undefined)	?	-19%	?	?	2%	?
SMILES	Tau fibril ThT	Tau fluor counter	Lamin A splicing	CBFb RUNX1 block	Tau FP inhib	JMJD2E inh
Cc1ccc(CO)cc1	.	.	.	11%[21.7 µM]	.	.
O=C(N/N=C/c1c[nH]c2ccccc12)c1ccn[nH]1	?	-4%	9%[46 µM]	3%	10%	-7%
Nc1nnc(SCC(=O)c2ccccc2)s1	-14%	-2%	9%	3%	7%	0%
COC(=O)c1sc(NC(=O)c2ccc(Cn3cc(Cl)cn3)o2)c(C#N)c1C	25µM*	?	?	-4%	?	?
COc1ccc(CCNc2ccncn2)cc1OC	-17%	-12%	-15%	-6%	3%	-2%
CCN(CC)c1ccc(C(=O)Nc2ccc3nc(N(CC)CC)cc(C)c3c2)cc1	3.5µM*	14µM*[quencher]	.	.	12%	.
CNC(=O)c1ccc(-c2sc3nc(N4CCOCC4)c4c(c3c2N)CCCC4)o1	16µM*	14µM*[quencher]	-13%	29%	20%	?
Nc1ccccc1C(=O)/C=C/c1ccc2c(c1)OCO2	14µM*!	-22%	?	0%	2%	-1%
CCCCCOc1ccc(CSCCNC(=S)Nc2ccccc2)cc1	-13%	?	?	1%	13µM*	-10%
COC(=O)c1ccccc1S(=O)(=O)N1CCc2nc(-c3ccccc3)c3c(c2C1)CO[C@@H](C)C3	3%[11.5 µM]	0%[11.6 µM]	-2%[9.22 µM]	8%[13.1 µM]	-1%[11.6 µM]	-3%[11.4 µM]
C/C(=N\OCC(=O)N/N=C/c1ccccc1O)c1cccs1	?	?	?	-4%	-4%	22µM*
Nc1nonc1N/N=C\c1ccccc1	-4%	-13%	.	-1%	13%	2%
COc1cccc(CN2CC34CC(c5ccc(C(C)=O)cc5)C(CC3S2(=O)=O)O4)c1 (centres undefined)	.	.	.	-8%	.	.
O=C(Nc1ccccc1)Nc1ccccc1NS(=O)(=O)c1cccs1	-1%	-19%	2%	0%	-5%	9%
COc1ccc2nc3oc(C(=O)N(C)c4ccc(Cl)cc4)cc3cc2c1	?	-9%	.	.	7%	.
CC(=O)Nc1ccc(N=Nc2ccccc2)cc1	13µM*	-6%	-4%	-13%	0%	6%
O=[N+]([O-])c1cccc(N2Cc3ccccc3C2)c1	16µM*	?	9%[46 µM]	-15%	?	?
